# PMC7862700, “An all-to-all approach to the identification of sequence-specific readers for epigenetic DNA modifications on cytosine”
# How the values were obtained:
# Experiment in all cases: DAPPL (digital affinity profiling via proximity ligation, sequencing); 10 mM Tris-HCl pH 7.5, 50 mM NaCl, 1 mM DTT, 4% glycerol, room temperature, 30 min; GST-TFs on glutathione beads, 16-mer random dsDNA library, 0.1% formaldehyde crosslink after washing; high values mean tight binding
# FLI1 = molecular target: T1, FLI1 (Homo sapiens, UniProt Q01543 1-452); conditions: protein: recombinant; tags: N-terminal GST; dsDNA, one strand shown
# T1 sequence: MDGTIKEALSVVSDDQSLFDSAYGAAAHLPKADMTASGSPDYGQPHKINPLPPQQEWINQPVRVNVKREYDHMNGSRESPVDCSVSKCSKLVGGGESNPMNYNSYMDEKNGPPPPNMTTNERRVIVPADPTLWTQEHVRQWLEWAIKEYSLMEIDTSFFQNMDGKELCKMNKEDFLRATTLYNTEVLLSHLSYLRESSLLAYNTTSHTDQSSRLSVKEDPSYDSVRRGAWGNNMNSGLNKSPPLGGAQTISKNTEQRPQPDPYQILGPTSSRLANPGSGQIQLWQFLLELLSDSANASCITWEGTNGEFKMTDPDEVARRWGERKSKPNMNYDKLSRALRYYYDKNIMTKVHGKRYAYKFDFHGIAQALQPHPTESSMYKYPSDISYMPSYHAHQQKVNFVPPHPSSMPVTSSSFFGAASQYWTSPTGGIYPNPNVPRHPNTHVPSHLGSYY
# How it was run: (§1)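 Pools of DNA-barcoded human transcription factors, expressed in yeast as GST fusions on glutathione beads and combined with a tag-only sample, were incubated with 200 nmole of a 16-mer random double-stranded DNA library. Incubation took 30 min at room temperature in Tris/NaCl/DTT/glycerol buffer and was followed by washing, 0.1% formaldehyde crosslinking, proximity ligation (BsaI/T4 ligase, 1 h, 37 °C), PCR amplification and sequencing on an Illumina NextSeq500. Binding signal is the ratio of a hexamer's read frequency for a factor to its frequency for the tag-only sample.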
# ELK1 = molecular target: T2, ELK1 (Homo sapiens, UniProt P19419 1-428); conditions: protein: recombinant; tags: N-terminal GST; dsDNA, one strand shown
# T2 sequence: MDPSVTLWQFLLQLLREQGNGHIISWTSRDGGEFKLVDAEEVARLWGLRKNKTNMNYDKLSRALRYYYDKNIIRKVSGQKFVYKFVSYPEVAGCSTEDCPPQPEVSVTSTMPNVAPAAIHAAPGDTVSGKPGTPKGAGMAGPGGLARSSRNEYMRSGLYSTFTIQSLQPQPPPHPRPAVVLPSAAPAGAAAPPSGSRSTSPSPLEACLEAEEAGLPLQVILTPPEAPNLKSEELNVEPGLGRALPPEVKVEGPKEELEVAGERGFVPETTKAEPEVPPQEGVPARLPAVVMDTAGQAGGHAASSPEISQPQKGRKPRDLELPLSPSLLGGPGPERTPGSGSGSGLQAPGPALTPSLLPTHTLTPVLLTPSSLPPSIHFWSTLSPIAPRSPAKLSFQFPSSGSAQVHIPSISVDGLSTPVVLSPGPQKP
# How it was run: as §1
# GABPA = molecular target: T3, GABPA (Homo sapiens, UniProt Q06546 1-454); conditions: protein: recombinant; tags: N-terminal GST; dsDNA, one strand shown
# T3 sequence: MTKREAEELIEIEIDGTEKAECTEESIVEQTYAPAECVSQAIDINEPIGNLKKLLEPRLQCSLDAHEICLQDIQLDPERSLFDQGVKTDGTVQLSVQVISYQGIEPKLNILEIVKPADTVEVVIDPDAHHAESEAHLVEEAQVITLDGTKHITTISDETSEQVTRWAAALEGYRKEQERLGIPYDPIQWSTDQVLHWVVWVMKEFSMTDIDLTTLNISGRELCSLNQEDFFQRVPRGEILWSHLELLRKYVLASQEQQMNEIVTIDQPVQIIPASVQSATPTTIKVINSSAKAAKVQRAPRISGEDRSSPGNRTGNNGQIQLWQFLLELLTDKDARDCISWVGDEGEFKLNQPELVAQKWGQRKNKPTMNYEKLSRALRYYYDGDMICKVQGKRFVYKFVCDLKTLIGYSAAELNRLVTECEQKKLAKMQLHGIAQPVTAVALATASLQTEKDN
# How it was run: as §1
# ERG = molecular target: T4, ERG (Homo sapiens, UniProt P11308 1-479); conditions: protein: recombinant; tags: N-terminal GST; dsDNA, one strand shown
# T4 sequence: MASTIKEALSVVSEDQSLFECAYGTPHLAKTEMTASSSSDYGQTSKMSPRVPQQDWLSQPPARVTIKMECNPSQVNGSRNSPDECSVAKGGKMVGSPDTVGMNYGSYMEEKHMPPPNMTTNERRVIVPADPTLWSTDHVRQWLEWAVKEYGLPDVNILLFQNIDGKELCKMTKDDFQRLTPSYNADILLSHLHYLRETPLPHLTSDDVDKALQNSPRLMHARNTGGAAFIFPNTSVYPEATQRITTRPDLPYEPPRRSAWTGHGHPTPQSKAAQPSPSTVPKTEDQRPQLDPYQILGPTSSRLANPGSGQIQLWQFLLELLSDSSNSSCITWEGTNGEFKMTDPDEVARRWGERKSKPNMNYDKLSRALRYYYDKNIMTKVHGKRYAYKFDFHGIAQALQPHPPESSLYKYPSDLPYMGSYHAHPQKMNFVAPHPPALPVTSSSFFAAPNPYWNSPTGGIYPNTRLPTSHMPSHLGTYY
# How it was run: as §1
# ELF1 = ELF1 (Homo sapiens, UniProt P32519 1-619); conditions: protein: recombinant; tags: N-terminal GST; dsDNA, one strand shown
# How it was run: as §1
# EHF = molecular target: T5, EHF (Homo sapiens, UniProt Q9NZC4 1-300); conditions: protein: recombinant; tags: N-terminal GST; dsDNA, one strand shown
# T5 sequence: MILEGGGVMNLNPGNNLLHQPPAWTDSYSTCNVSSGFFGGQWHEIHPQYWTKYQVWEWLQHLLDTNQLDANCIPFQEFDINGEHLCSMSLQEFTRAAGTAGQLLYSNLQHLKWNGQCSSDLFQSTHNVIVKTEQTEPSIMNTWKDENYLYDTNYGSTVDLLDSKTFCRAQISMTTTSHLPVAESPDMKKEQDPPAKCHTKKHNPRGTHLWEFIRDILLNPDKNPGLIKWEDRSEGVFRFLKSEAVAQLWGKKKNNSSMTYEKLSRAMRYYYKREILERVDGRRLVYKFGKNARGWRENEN
# How it was run: as §1
# SPI1 = SPI1 (Homo sapiens, UniProt P17947 1-270); conditions: protein: recombinant; tags: N-terminal GST; dsDNA, one strand shown
# How it was run: as §1
# SPIB = SPIB (Homo sapiens, UniProt Q01892 1-262); conditions: protein: recombinant; tags: N-terminal GST; dsDNA, one strand shown
# How it was run: as §1
# ELK3 = molecular target: T6, ELK3 (Homo sapiens, UniProt P41970 1-407); conditions: protein: recombinant; tags: N-terminal GST; dsDNA, one strand shown
# T6 sequence: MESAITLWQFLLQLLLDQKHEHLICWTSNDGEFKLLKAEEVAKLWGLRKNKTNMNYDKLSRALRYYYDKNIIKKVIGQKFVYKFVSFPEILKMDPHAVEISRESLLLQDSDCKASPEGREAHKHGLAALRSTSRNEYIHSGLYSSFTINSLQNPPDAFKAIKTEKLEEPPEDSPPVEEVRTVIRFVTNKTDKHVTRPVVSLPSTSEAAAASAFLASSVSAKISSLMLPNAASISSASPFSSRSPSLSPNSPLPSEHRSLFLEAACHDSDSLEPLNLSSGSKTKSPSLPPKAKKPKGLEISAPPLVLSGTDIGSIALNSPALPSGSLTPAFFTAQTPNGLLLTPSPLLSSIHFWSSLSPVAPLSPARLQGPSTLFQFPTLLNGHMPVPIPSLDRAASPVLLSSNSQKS
# How it was run: as §1
# FEV = molecular target: T7, FEV (Homo sapiens, UniProt Q99581 1-238); conditions: protein: recombinant; tags: N-terminal GST; dsDNA, one strand shown
# T7 sequence: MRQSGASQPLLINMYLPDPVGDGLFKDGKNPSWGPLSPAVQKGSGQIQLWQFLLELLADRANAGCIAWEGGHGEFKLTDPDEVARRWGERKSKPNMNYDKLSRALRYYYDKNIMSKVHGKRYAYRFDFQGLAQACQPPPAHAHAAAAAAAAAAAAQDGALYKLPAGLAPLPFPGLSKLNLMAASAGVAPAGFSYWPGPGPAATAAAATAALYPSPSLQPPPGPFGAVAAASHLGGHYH
# How it was run: as §1
# ETV5 = ETV5 (Homo sapiens, UniProt P41161 1-510); conditions: protein: recombinant; tags: N-terminal GST; dsDNA, one strand shown
# How it was run: as §1
# HSF1 = HSF1 (Homo sapiens, UniProt Q00613 1-529); conditions: protein: recombinant; tags: N-terminal GST; chain copies: 3; dsDNA, one strand shown
# How it was run: as §1
# SPIC = molecular target: T8, SPIC (Homo sapiens, UniProt Q8N5J4 1-248); conditions: protein: recombinant; tags: N-terminal GST; dsDNA, one strand shown
# T8 sequence: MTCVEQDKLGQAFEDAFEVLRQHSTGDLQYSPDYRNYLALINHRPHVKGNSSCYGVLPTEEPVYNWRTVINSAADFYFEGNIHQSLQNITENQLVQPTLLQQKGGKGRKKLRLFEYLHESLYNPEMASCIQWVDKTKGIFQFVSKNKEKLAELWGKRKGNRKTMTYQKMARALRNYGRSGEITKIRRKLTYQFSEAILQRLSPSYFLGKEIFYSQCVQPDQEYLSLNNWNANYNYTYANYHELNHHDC
# How it was run: as §1
# ELF4 = ELF4 (Homo sapiens, UniProt Q99607 1-663); conditions: protein: recombinant; tags: N-terminal GST; dsDNA, one strand shown
# How it was run: as §1
# ELK4 = molecular target: T9, ELK4 (Homo sapiens, UniProt P28324-2 1-405); conditions: protein: recombinant; tags: N-terminal GST; dsDNA, one strand shown
# T9 sequence: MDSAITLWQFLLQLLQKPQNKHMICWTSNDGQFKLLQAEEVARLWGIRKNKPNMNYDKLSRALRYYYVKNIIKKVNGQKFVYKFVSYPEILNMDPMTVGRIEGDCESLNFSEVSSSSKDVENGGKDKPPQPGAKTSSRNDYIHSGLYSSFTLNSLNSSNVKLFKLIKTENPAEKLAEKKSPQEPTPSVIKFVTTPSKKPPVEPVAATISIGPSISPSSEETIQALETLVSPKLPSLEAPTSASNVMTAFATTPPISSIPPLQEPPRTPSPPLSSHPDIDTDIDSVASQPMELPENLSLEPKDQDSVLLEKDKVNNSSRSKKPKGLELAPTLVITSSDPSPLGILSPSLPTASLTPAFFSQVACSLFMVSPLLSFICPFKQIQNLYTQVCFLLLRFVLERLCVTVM
# How it was run: as §1
# ETV2 = molecular target: T10, ETV2 (Homo sapiens, UniProt O00321 1-342); conditions: protein: recombinant; tags: N-terminal GST; dsDNA, one strand shown
# T10 sequence: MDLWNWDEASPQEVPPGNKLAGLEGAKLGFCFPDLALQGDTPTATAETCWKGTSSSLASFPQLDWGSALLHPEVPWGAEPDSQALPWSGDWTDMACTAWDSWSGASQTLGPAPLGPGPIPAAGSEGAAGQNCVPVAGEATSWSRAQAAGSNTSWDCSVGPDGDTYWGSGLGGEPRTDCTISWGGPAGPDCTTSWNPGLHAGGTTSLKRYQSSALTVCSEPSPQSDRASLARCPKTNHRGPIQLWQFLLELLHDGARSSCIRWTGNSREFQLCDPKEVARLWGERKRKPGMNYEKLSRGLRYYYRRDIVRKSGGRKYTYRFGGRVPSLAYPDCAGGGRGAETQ
# How it was run: as §1
# ELF3 = molecular target: T11, ELF3 (Homo sapiens, UniProt P78545 1-371); conditions: protein: recombinant; tags: N-terminal GST; dsDNA, one strand shown
# T11 sequence: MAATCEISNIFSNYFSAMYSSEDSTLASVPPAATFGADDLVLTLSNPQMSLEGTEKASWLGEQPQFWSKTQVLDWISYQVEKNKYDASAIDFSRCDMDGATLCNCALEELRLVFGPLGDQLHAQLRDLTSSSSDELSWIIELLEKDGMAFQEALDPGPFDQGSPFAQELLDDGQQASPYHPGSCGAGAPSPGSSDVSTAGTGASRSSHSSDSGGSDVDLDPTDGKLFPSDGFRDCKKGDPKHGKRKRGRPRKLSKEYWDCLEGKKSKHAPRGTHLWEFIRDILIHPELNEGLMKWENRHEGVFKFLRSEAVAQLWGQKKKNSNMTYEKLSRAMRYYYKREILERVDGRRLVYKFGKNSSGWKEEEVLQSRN
# How it was run: as §1
# CRX = CRX (Homo sapiens, UniProt O43186 1-299); conditions: protein: recombinant; tags: N-terminal GST; dsDNA, one strand shown
# How it was run: as §1
# ETV1 = ETV1 (Homo sapiens, UniProt P50549 1-477); conditions: protein: recombinant; tags: N-terminal GST; dsDNA, one strand shown
# How it was run: as §1
# Chain of CRX (O43186 whole entry): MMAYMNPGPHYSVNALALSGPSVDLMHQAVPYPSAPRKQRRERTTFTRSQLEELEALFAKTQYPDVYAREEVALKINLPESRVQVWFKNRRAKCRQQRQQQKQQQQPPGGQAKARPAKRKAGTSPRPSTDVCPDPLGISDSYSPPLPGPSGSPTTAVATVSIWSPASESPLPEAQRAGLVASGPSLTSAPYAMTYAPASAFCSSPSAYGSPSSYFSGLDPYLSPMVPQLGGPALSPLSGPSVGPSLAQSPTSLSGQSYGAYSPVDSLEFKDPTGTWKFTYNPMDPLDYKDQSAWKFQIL
# Chain of HSF1 (Q00613 whole entry): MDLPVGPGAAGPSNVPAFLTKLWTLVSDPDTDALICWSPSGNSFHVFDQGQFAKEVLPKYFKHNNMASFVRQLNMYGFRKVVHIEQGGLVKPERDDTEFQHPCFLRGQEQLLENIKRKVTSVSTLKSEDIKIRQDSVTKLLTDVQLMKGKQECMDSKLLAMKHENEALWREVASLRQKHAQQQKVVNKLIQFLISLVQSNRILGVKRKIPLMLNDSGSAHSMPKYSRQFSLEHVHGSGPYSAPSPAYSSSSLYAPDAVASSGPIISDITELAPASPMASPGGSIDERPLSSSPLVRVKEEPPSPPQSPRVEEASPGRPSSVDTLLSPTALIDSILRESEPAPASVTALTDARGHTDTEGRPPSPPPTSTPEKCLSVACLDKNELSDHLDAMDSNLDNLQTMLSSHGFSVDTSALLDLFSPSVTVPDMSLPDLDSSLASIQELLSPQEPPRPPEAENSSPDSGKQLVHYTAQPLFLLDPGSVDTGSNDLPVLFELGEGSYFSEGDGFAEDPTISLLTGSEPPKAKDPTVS
# Chain of ETV5 (P41161 whole entry): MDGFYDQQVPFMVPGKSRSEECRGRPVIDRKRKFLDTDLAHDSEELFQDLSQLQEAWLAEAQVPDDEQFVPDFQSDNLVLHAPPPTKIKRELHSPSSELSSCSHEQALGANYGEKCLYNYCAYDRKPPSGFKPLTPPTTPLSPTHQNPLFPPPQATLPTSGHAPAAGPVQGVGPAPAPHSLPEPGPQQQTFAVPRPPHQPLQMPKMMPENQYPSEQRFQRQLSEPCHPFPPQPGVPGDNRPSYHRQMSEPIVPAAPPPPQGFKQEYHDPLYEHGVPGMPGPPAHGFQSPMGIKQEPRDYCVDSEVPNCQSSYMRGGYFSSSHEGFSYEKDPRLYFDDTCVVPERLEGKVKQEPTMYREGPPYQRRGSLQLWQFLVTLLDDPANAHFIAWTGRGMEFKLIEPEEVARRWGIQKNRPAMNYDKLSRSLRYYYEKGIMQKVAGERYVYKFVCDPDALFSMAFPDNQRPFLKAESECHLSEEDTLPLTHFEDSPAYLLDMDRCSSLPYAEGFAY
# Chain of ELF4 (Q99607 whole entry): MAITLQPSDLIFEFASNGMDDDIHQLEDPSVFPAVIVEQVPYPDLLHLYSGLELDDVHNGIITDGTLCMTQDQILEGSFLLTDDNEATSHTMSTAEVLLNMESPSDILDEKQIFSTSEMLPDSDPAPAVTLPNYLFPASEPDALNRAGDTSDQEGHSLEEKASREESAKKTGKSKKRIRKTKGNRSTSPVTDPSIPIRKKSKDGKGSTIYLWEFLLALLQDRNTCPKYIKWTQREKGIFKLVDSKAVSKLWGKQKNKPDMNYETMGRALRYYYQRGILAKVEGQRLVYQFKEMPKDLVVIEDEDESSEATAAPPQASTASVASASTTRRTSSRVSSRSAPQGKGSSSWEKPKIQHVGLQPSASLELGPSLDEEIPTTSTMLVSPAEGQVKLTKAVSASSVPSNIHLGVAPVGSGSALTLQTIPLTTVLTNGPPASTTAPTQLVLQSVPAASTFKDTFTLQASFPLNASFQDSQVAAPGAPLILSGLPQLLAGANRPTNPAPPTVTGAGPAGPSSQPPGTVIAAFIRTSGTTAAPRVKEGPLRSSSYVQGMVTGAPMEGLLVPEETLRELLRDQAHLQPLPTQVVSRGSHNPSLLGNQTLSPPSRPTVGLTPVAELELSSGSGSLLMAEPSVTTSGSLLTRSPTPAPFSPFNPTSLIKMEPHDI
# Chain of ELF1 (P32519 whole entry): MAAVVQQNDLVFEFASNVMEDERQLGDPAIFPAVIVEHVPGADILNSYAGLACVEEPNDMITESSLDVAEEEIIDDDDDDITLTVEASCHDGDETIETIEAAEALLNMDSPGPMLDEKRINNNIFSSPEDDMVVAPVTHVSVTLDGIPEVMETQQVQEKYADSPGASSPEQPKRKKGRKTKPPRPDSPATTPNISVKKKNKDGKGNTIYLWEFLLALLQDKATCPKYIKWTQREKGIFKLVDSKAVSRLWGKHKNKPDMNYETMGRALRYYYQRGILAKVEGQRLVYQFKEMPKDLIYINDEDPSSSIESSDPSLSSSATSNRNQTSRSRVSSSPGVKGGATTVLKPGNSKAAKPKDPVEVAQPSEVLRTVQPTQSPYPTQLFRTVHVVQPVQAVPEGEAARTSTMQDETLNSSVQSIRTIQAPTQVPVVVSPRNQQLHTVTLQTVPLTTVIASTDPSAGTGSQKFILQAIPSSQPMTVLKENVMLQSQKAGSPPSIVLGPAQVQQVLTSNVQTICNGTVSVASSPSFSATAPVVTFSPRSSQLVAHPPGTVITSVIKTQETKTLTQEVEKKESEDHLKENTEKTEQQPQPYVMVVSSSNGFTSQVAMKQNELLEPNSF
# Chain of SPIB (Q01892 whole entry): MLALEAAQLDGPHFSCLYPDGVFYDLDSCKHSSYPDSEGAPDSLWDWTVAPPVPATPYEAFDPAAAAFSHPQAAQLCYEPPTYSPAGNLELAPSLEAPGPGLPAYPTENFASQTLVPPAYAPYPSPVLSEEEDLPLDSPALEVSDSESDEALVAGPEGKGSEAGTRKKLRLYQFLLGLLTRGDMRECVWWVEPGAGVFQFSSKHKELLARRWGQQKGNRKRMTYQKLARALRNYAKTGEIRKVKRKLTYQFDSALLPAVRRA
# Chain of ETV1 (P50549 whole entry): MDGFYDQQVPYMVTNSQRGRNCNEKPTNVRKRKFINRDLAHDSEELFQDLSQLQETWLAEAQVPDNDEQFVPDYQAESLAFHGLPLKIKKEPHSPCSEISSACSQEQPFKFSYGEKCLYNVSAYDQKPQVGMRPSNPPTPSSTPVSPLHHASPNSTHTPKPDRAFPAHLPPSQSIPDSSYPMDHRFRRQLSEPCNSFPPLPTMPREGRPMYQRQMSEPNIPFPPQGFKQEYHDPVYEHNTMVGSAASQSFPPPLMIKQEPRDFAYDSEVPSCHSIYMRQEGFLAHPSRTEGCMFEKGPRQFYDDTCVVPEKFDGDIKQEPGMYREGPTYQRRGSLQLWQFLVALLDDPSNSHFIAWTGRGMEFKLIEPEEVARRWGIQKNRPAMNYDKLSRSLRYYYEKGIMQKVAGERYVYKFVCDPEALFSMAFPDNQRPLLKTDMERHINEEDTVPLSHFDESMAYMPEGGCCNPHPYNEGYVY
sequence,measurement,setting,value
TACGTA,binding signal,FLI1,"1.41 fold enrichment (6-mer frequency, TF over GST control)"
same,binding signal,ELK1,"1.36 fold enrichment (6-mer frequency, TF over GST control)"
same,binding signal,GABPA,"1.31 fold enrichment (6-mer frequency, TF over GST control)"
same,binding signal,ERG,"1.2 fold enrichment (6-mer frequency, TF over GST control)"
same,binding signal,ELF1,"1.32 fold enrichment (6-mer frequency, TF over GST control)"
same,binding signal,EHF,"1.41 fold enrichment (6-mer frequency, TF over GST control)"
same,binding signal,SPI1,"1.35 fold enrichment (6-mer frequency, TF over GST control)"
same,binding signal,SPIB,"1.15 fold enrichment (6-mer frequency, TF over GST control)"
same,binding signal,ELK3,"1.37 fold enrichment (6-mer frequency, TF over GST control)"
same,binding signal,FEV,"1.27 fold enrichment (6-mer frequency, TF over GST control)"
same,binding signal,ETV5,"1.37 fold enrichment (6-mer frequency, TF over GST control)"
same,binding signal,HSF1,"1.23 fold enrichment (6-mer frequency, TF over GST control)"
same,binding signal,SPIC,"1.27 fold enrichment (6-mer frequency, TF over GST control)"
same,binding signal,ELF4,"1.33 fold enrichment (6-mer frequency, TF over GST control)"
same,binding signal,ELK4,"1.3 fold enrichment (6-mer frequency, TF over GST control)"
same,binding signal,ETV2,"1.33 fold enrichment (6-mer frequency, TF over GST control)"
same,binding signal,ELF3,"1.4 fold enrichment (6-mer frequency, TF over GST control)"
same,binding signal,CRX,"1.49 fold enrichment (6-mer frequency, TF over GST control)"
same,binding signal,ETV1,"1.4 fold enrichment (6-mer frequency, TF over GST control)"
